Screening data as filed in PubChem BioAssay.
SARS PLP yeast – SARS-CoV PLP inhibition in yeast; S. cerevisiae expressing SARS-CoV PLpro, growth rescue; Potency, µM (doses to about 32.9 µM), without a hit: top-dose activity, positive = growth rescue, most hits filed as activators; 330,000 compounds, 0.19% hits; calls by dose curve; note: 0% is about no effect; nearly all actives have a fitted effect of over 55% in size
Pf growth 48h – P. falciparum growth inhibition at 48 hours (one generation) | P. falciparum luciferase growth in erythrocytes, 48 h | Potency, µM (doses to about 28.7 µM), for inactives: top-dose activity change, negative = inhibition, hits mostly inhibitors | 310,000 compounds, 5.9% hits; note: % is set by controls: 0 for no effect and ±100 for the full control effect
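Luciferase-expressing P. falciparum in infected erythrocytes (2% hematocrit, 0.1% parasitemia final) in RPMI 1640/0.5% Albumax were exposed to compound for 48 hours at 37 C, 5% CO2; growth read as luminescence.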
NS1 inh – blocks influenza NS1 protein function | Potency, µM (highest dose often 46.1 µM), for inactives: top-dose activity, positive = more growth | 270,000 compounds, 0.4% hits; calls by dose curve; note: actives are rising curves; nearly all actives have a fitted effect of over 50% in size
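Growth recovery, yeast-based: influenza A NS1 expressed in S. cerevisiae causes slow growth, and suppressors are detected by OD600. The parent strain without NS1 is used as positive control.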
RE007 growth inh – less growth of the S. pombe RE007 Vpr strain. Potency, µM (top dose mostly 92.2 µM), for the others: at the top dose activity change, negative = less growth, most hits filed as inhibitors. S. pombe RE007 Vpr strain, BacTiter-Glo ATP luminescence, 24 h. 360,000 compounds, 0.21% hits. AID 651644; active = well fitted falling curve with a large enough effect; inconclusive = small, poorly fitted or top-dose-only effect; inactive = no such curve, though single readings can be large or run the other way; note: % is set by controls: 0 for no effect and ±100 for the full control effect; nearly all actives have a fitted effect of over 50% in size
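Fission yeast strain RE007, carrying one chromosomally integrated HIV-1 vpr copy, was seeded at OD 0.01 in PMG+AL medium with 23 nL pinned compound. After 24 h at 30 °C and 99% humidity, viability was read by BacTiter-Glo luminescence.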
Pf growth 96h – P. falciparum growth inhibition at 96 hours. Potency, µM (highest dose often 28.7 µM), without a hit: at the highest dose activity change, negative = inhibition, hits mostly inhibitors. 320,000 compounds, 6.9% hits. P. falciparum luciferase reporter growth, 96 h. AID 504834; note: % is set by controls: 0 for no effect and ±100 for the full control effect
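Two parasite generations (96 h, 37 C, 5% CO2) of compound exposure in infected erythrocytes (0.05% parasitemia, 2% hematocrit). Luciferase-reporter P. falciparum; decreased luminescence indicates inhibited growth, aimed at apicoplast-acting delayed death.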
The depositor's hits bear a star; i = inactive; ? = inconclusive; . = no result shown; [ ] = remark or other dose. Only some compounds are listed: those with a hit (about 9.5% of all), similar ones and a draw of the others. Unless noted, calls come from the whole dose curve; as a rule, active = well fitted inhibition curve with a large enough effect; inconclusive = small, poorly fitted or top-dose-only effect, or another doubt; inactive = no such curve, though single readings can be large or run the other way. Potency is the fitted concentration of half-maximal effect.

SMILES	SARS PLP yeast	Pf growth 48h	NS1 inh	RE007 growth inh	Pf growth 96h
OC[C@@H]1O[C@@H](n2cnc3c(SCc4ccccc4)ncnc32)[C@@H](O)[C@H]1O	.	.	-6%	.	.
N#C/C(=C\c1ccc(OCC(N)=O)cc1)S(=O)(=O)c1ccccc1	0%	10%	.	-21%	23%
CCCC1=Nc2cc(C(=O)NCCCOC(C)C)ccc2Sc2ccccc21	-1%	12µM*	18%	3%	10%
COC(=O)c1ccc(NC(=O)c2c(C(=O)Nc3ccccc3)sc3nc(C)cc(=O)n23)cc1	0%	7%	.	-3%	12µM*
COC(=O)CCC(=O)NNC(=O)C1CC1(c1ccccc1)c1ccccc1 (stereo not drawn)	1%	18%	-1%	-4%	10µM*
OC(c1ccccc1)(c1ccccc1)C1CCCN1 (stereo not drawn)	-3%	98%	-16%	7%	212%
Cc1csc(SC(C)c2nc3scc(-c4ccccc4)c3c(=O)[nH]2)n1 (stereo not drawn)	1%	-13%	-47%	-1%	40%
Cc1ccccc1NC(=O)/C(C#N)=C/c1ccc[nH]1	23%	1%	-3%	3%	12µM*
C=C(C)CSc1nc2sc3c(c2c(=O)n1-c1ccc(C)cc1)CCN(C)C3	-1%	1.3µM*	7%	5%	0.93µM*
O=C(N/N=C/c1ccc(OC(F)F)cc1OC(F)F)NC1CCCCC1	-10%	10µM*	.	14%	?
CCCSCCCNC(=O)c1cc2c(s1)CS(=O)(=O)C2	5%	-3%	-1%	3%	48%
CC(C)OCCCNC(=O)CN1C(=O)c2cccc3cccc1c23	-1%	-14%	3%	4%	-27%
Cn1c(=O)c2c(nc(CN3CCN(C(=O)c4ccco4)CC3)n2Cc2ccccc2F)n(C)c1=O	3%	.	-12%	17%	1.5µM*
CCCCC[C@@H](/C=C/C1C(=O)C=C[C@H]1C/C=C\CCCC(=O)O)OC(C)=O (stereo partly drawn)	.	.	.	-18%	.
Cc1cc(C)c2[nH]c(=O)c(C(c3nnnn3Cc3ccc4c(c3)OCO4)N3CCCCC3)cc2c1 (stereo not drawn)	2%	-15%	-32%	-3%	-3%
Cc1cc(Br)ccc1OCC(=O)NNC(=O)c1cnccn1	?	?	-10%	-17%	12µM*
C=CCc1cc(/C=N\NC(=O)CSc2nnc(CCCc3ccc(OC)c(C)c3)o2)cc(OC)c1O	2%	3.7µM*	2%	-1%	2.9µM*
CCOC(=O)C1CCN(S(=O)(=O)c2ccc(C(C)(C)C)cc2)CC1	-1%	-5%	2%	-19%	?
Cc1ccc(OCc2cc(C(=O)NCC(C)(C)N3CCOCC3)no2)cc1C	-1%	?	-29%	-19%	-15%
COC(=O)Nc1ccc(S(=O)(=O)N2c3ccccc3CCC2C)cc1 (stereo not drawn)	-3%	15µM*	-38%	13%	65%
COc1ccc(-c2nsc(C(=O)N(c3ccc(F)cc3)C(C(=O)NC3CCCC3)c3ccc(OC)cc3)c2N)cc1 (stereo not drawn)	-1%	2.6µM*	6%	12%	.
COC(=O)CC(c1ccc(C#N)cc1)n1c(C)ccc1C (stereo not drawn)	0%	9.3µM*	8%	0%	13µM*
NNC(=O)c1ccc(S(=O)(=O)N2CCc3ccccc32)cc1	-2%	12µM*	?	14%	34%
O=C(CCN1C(=O)[C@@H]2Cc3ccccc3CN2C1=O)NCc1ccccc1Cl	-1%	-28%	-7%	3%	?
CC(C)[C@H](NC(=O)c1c(F)cccc1F)C(=O)Nc1cccc(Br)c1	0%	-9%	3%	-5%	-10%
SMILES	SARS PLP yeast	Pf growth 48h	NS1 inh	RE007 growth inh	Pf growth 96h
O=C(CCC1COc2ccccc2O1)NCc1ccccc1 (stereo not drawn)	14%	.	-7%	7%	3.7µM*
COc1cccc(C(c2nnnn2CS(=O)(=O)c2ccc(C)cc2)N2CCN(C)CC2)c1OC (stereo not drawn)	6%	?	-1%	-12%	34%
CN(C)CCNS(=O)(=O)N(C)C	.	.	0%	.	.
COc1ccc(OC)c(-n2c(-c3cccc(O)c3)n[nH]c2=S)c1	-2%	0.74µM*	-8%	1%	-5%
C[n+]1ccc(/C=C/c2ccc(Br)cc2)cc1	-6%	0.33µM*	-2%	0%	1.3µM*
Clc1ccc(C(c2ccc(Cl)cc2)n2cc[n+](CC(OCc3ccc(Cl)cc3Cl)c3ccc(Cl)cc3Cl)c2)cc1 (stereo not drawn)	.	?	-32%	18%	?
CCNC(=O)CP(=O)(c1ccccc1)c1ccccc1	-2%	-2%	6%	0%	8.3µM*
COc1ccc(S(=O)(=O)N2CCCCC2)cc1C(=O)N1CCCC1	-6%	-7%	17%	-2%	2.3µM*
O=C(Nc1cccc(Cl)c1)NC1CC2CCC1C2 (stereo not drawn)	-1%	3%	-75%	-1%	-19%
CNc1nc(Oc2cccc(F)c2)c2sccc2n1	.	.	.	1%[18.4 µM]	.
O=C(O)c1cccc(N/N=C/C2=C(Cl)c3cc(Cl)ccc3SC2)c1	-4%	i	.	4%	8.3µM*
O=c1c2ccccc2nc(-c2ccccc2)n1-c1ccccc1O	2%	?	4%	-22%	?
Cn1c(N)c(NC(=S)NC2CCCCC2)c(=O)n(C)c1=O	.	.	.	-28%	.
COc1ccc(/C=C2\Sc3ccc(C(=O)N4CCCC4)cc3N(C)C2=O)cc1OC	-4%	2.3µM*	15%	-4%	?
CCN(CC(=O)Nc1c(F)cccc1F)C(=O)Cc1sc(C)nc1-c1ccc(F)cc1	2%	?	.	14%	3%
COC(=O)c1c(-c2cccnc2)csc1NC(=O)c1ccc2c(c1)OCO2	1%	132%	11%	-23%	?
CCOc1cc2[nH]c(=O)n(CCCCCC(=O)NC3CCCC3)c(=O)c2cc1OCC	-1%	?	2%	-2%	10µM*
COC(=O)C1=C(c2ccc(F)cc2F)C[C@@H]2CC[C@H]1N2C(=O)NCc1ccc2c(c1)OCO2	-1%	?	.	-4%	?
CC(=O)c1cccc(OCC(O)CN2CC=C(c3ccccc3)CC2)c1 (stereo not drawn)	5%	?	-5%	-16%	1.9µM*
Cc1cc(=O)n(C)c(=O)n1CCCCCCOc1cccc([N+](=O)[O-])c1	-7%	-6%	-30%	2%	4.1µM*
COc1ccc(N(CC(=O)N2CCN(c3ccc(F)cc3)CC2)S(=O)(=O)c2c(C)noc2C)cc1	-1%	?	-7%	3%	1.9µM*
CCOC(=O)c1[nH]c(C(=O)O)c(CCC(=O)OC)c1C	-1%	1%	-3%	5%	12µM*
CCOC(=O)C1=CCN(S(C)(=O)=O)C1c1ccc(C)cc1 (stereo not drawn)	.	.	.	10%	.
O=[N+]([O-])c1ccc(Sc2ncccn2)c([N+](=O)[O-])c1	-5%	13µM*	-1%	?	3.3µM*
CCOC(=O)c1cnn(-c2ccccc2)c1-n1cccc1C(=O)C(=O)N(CC)CC	0%	-9%	0%	2%	?
Cc1csc(NC(=O)c2nn(C)c(C)c2[N+](=O)[O-])n1	8%	103%	6%	1%	114%
O=C(Nc1ccc(OC(F)(F)F)cc1)Nc1cccc([N+](=O)[O-])c1	-69%	2.6µM*	-29%	3%	?
O=C(O)c1oc(C(=O)O)c(C(=O)O)c1C(=O)O	.	.	-1%	.	.
CN(CCOc1ccc(Cl)cc1)C(=O)CN1C(=O)NC2(CCCCC2)C1=O	-2%	?	.	-6%	6%
